Measured values taken from PubChem BioAssay AID2013 (Sanford-Burnham Center for Chemical Genomics, 2009).
Among all 290,000 compounds or so, about 370 (0.13%) were called active. Only a selection was taken, and actives are over-represented in it overall. Entries with a potency or affinity are not part of this list. Values without a mark were called inactive.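 How the source made its calls: active means spots per cell inhibited over 60%, with over 100 cells counted and total cytoplasm intensity under 500,000; inconclusive means wells with under 100 cells, flagged as likely toxic; inactive means the rest.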

The compounds below were run against G-protein coupled receptor 55 (Homo sapiens) (UniProt Q9Y2T6) (assay: inhibition of LPI-stimulated GPR55 beta-arrestin translocation – imaging, U2OS, beta-arrestin-GFP, LPI agonist, primary screen (AID 2013;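 further: U2OS cells stably carrying GPR55 and arrestin-GFP stimulated by 5 µM LPI near EC80; imaged beta-arrestin-GFP aggregate spots per cell after agonist stimulation; plate controls were LPI-stimulated DMSO wells for no effect and DMSO wells without LPI for full effect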)). Details: LPI antagonism, at 10 µM, stronger effect = higher value.
Chain of G-protein coupled receptor 55 (Homo sapiens) (Q9Y2T6 whole entry, looked up): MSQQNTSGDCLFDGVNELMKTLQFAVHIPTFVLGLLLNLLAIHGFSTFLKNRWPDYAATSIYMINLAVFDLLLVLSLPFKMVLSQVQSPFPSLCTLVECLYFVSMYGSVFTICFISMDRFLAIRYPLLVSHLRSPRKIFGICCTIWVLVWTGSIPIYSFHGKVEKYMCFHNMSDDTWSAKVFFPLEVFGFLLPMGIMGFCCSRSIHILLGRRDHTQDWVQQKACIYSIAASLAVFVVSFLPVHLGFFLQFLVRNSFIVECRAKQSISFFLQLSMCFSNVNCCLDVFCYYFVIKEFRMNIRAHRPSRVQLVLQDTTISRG
c1ccc(OCCOc2ccccc2-c2nnco2)cc1 gave an inhibition of -6.8%.
CCOc1ccc(CN2CCNC(=O)C2CC(=O)NCc2csc(C)n2)cc1 (stereo not drawn) was tested, and the inhibition was -5.2%.
In the case of O=C(NCC(=O)N1CCC2(CC1)NCCc1[nH]cnc12)c1ccc2ccccc2c1, the inhibition is reported as 15.2%.
With COC(=O)c1c(-c2ccccc2)csc1N the inhibition was 1.1%.
For COc1ccccc1C1C(C#N)=C(N)Oc2c1c(-c1ccccc1)nn2-c1ccccc1 (stereo not drawn), the inhibition was 96.3% (active).
O=C(NCCc1ccccc1)C1COc2ccccc2O1 (stereo not drawn) was tested, and the inhibition was 5.5%.
Cn1c(NC(=O)c2cc(-c3ccc4c(c3)OCO4)nc3ccccc23)cc(=O)n(C)c1=O was tested, and the inhibition was 9.3%.
Compound CC(=O)N1CCc2cc(Br)cc(S(=O)(=O)NCCN3CCCCC3C)c21 (stereo not drawn) has an inhibition of 10.5%.
In the case of C=C(C)CNC(=S)NNC(=O)CCn1c2ccccc2c2ccccc21, the inhibition is reported as -10.4%.
Work on O=C(/C=C/c1ccco1)Nc1ccccc1N1CCOCC1 yielded an inhibition of 10.8%.
OCCNc1cnc2ccccc2n1 showed an inhibition of 12.6%.
With CS(=O)(=O)CCC(C(=O)OCC(=O)c1ccc(Cl)cc1)N1C(=O)c2ccccc2C1=O (stereo not drawn) the inhibition was -0.1%.
O=C(O)c1cccc(N2C(=O)/C(=C/c3ccc([N+](=O)[O-])cc3)C=C2c2ccccc2)c1 gave an inhibition of -16.1%.
Compound O=C(CC12CC3CC(CC(C3)C1)C2)NCc1ccco1 has an inhibition of 11.3%.
Work on OCCNc1nc(NCc2ccccc2)c2ccccc2n1 yielded an inhibition of -6.4%.
For CC(=O)Nc1ccc(Nc2nc(C(F)(F)F)nc3c2nnn3Cc2ccccc2Cl)cc1, the inhibition was -4.9%.
Work on COc1ccc(S(=O)(=O)n2nc(OC(=O)c3c(-c4ccccc4Cl)noc3C)cc2N)cc1 yielded an inhibition of -4.9%.
For O=C(O)c1cc(NS(=O)(=O)c2ccc(NCc3ccccc3)c([N+](=O)[O-])c2)cc(C(=O)O)c1, the inhibition was 58.9%.
For O=C(O)CSCC(=O)Nc1ccc(S(=O)(=O)N2CCCCC2)cc1, the inhibition was 8.7%.
With Cc1ccc(NC(=O)C(OC(=O)c2ccccc2Cl)c2ccccc2)cc1Cl (stereo not drawn) the inhibition was 13.2%.
Compound COc1ccc(-n2ncc3c(=O)n(CC(=O)Nc4ccc5c(c4)OCCO5)cnc32)cc1 has an inhibition of 0.6%.
Work on COc1ccc(C(CNC(=O)C(C)(C)Oc2ccc(Cl)cc2)N2CCCCC2)cc1 (stereo not drawn) yielded an inhibition of 3.2%.
With CC(C)n1cnc2c(Nc3ccc(C(=O)O)cc3)nc(Cl)nc21 the inhibition was 8.9%.
COc1ccc(C)cc1NC(=O)c1ccc(OC(F)F)cc1 was tested, and the inhibition was 3.1%.
COc1ccc(-c2nn(-c3ccccc3)cc2/C=C2/SC(=S)N(CCC(=O)O)C2=O)cc1 was tested, and the inhibition was 2.4%.
With Cc1cc(NC(=O)c2ccc([N+](=O)[O-])cc2)n(CCC#N)n1 the inhibition was 4.7%.
In the case of CN(C)CC(C)(C)CNS(=O)(=O)c1ccc(Cl)s1, the inhibition is reported as 2.9%.
COc1ccc(-c2cn[nH]c2-c2ccc(OCC(=O)NN)cc2O)cc1OC was tested, and the inhibition was -2.6%.
In the case of Cc1ccc(-n2nc(C)c(=O)c(-c3ccccc3)c2NC(=O)C(C)C)cc1, the inhibition is reported as 11.6%.
With CNC(=S)N(CCc1c(C)[nH]c2ccc(C)cc12)Cc1cccs1 the inhibition was -0.9%.
For CN(C)/C=N/c1nc2nccc(-c3ccccc3)n2n1, the inhibition was -4.1%.
COc1ccc(C2c3c(ncn(Cc4ccco4)c3=N)Oc3ccc4ccccc4c32)cc1 (stereo not drawn) gave an inhibition of 27.8%.
With O=C(NC12CC3CC(CC(C3)C1)C2)c1ccc(-c2ccccc2Cl)o1 the inhibition was -9.4%.
CCOC(=O)CC1C(=O)NCCN1S(=O)(=O)c1ccc(C)cc1 (stereo not drawn) gave an inhibition of 6.6%.
Work on O=C(O)c1cccc(Nc2cc(Cl)c3nonc3c2[N+](=O)[O-])c1 yielded an inhibition of -6.5%.
For COc1ccc(-c2csc(-n3ncc(C(=O)O)c3C(F)(F)F)n2)cc1, the inhibition was 0.6%.
For O=C(O)c1cc(NC(=O)c2ccc(Cl)c([N+](=O)[O-])c2)cc(C(=O)O)c1, the inhibition was 6.4%.
With O=C(Nc1ccccc1N1CCOCC1)c1cccnc1Cl the inhibition was 3.4%.
In the case of Cc1cccc(C(=O)N(CCc2ccccc2)Cc2ccccc2)c1[N+](=O)[O-], the inhibition is reported as 14%.
In the case of O=C(OCn1ncc(Cl)c(Cl)c1=O)c1ccc(F)cc1, the inhibition is reported as 1.3%.
With Cc1ccc(C(=O)NC(=S)Nc2ccccc2N2CCOCC2)cc1C the inhibition was 0.3%.
In the case of CC(C)(C)c1ccc(CN2C(=O)CSC2=O)cc1, the inhibition is reported as -2.7%.
Work on COc1cccc(Nc2cc(C)c3ccccc3n2)c1 yielded an inhibition of 6.5%.
With CCOC(=O)C(C)(C)N(Cc1cccc(C)c1)S(=O)(=O)c1cccc([N+](=O)[O-])c1 the inhibition was 9.3%.
For CC(=O)NC1=NC(=O)/C(=C/c2cn(C(C)=O)nc2-c2ccccc2)S1, the inhibition was 100% (active).
With CCN(CC1COc2ccccc2O1)C(=S)Nc1ccc(F)cc1 (stereo not drawn) the inhibition was 8.3%.
With O=C(Nc1ccccc1Cl)c1ccccc1 the inhibition was 3.2%.
In the case of C=CCN(C(=O)CNC(=O)c1ccco1)C(C(=O)NC1CCCCC1)c1ccc(F)cc1 (stereo not drawn), the inhibition is reported as 73.3% (active).
With COc1ccc(-n2c(C)cc(C=O)c2C)cc1Cl the inhibition was 15.8%.
COc1cc(OC)cc(C(=O)N2CCN(C(=O)c3cccs3)CC2)c1 gave an inhibition of -11.9%.
CC(=O)Nc1ccc(NC(=O)CC23CC4CC(CC(C4)C2)C3)cc1 showed an inhibition of 55.6%.
For CCOC(=O)CC1C(=O)NCCN1c1nc2ccc(C)cn2c(=O)c1/C=C1\SC(=S)N(CC(C)C)C1=O (stereo not drawn), the inhibition was 26.9%.
O=C(CC(=O)NCc1ccc(Cl)cc1)NCc1ccc(Cl)cc1 showed an inhibition of 1.9%.
With C[C@H](NC(=O)c1nc[nH]c1C(=O)NCc1ccc(CNC(=O)OC(C)(C)C)cc1)C(=O)OC(C)(C)C the inhibition was 18.1%.
Compound CC(=O)c1ccc(NC(=O)COc2ccccc2C(=O)Nc2ccc(C)cn2)cc1 has an inhibition of 10%.
Compound CCN1C(=NCCc2cccnc2)N[C@@H](c2ccccc2)C(C(=O)OC)=C1C has an inhibition of -18.1%.
COc1ccc(C(=O)NNC(=O)c2cccc(F)c2)cc1 was tested, and the inhibition was -5.9%.
COc1ccc(-c2c3c(=O)n(C)c(=O)n(C)c3cn2-c2cc(OC)ccc2OC)cc1 was tested, and the inhibition was 11.5%.
For c1ccc(CNc2nc(NCc3ccccc3)c3ccccc3n2)cc1, the inhibition was 72% (active).
CCOC(=O)c1c(N)sc(C(O)(C(F)(F)F)C(F)(F)F)c1-c1ccc(Cl)cc1 gave an inhibition of 5.7%.
Cc1ccccc1N=Nc1c(C)[nH]n(C(N)=S)c1=O was tested, and the inhibition was 93.2% (active).
In the case of CCOC(=O)c1[nH]c2ccc(Cl)cc2c1NC(=O)/C=C/c1ccc2c(c1)OCO2, the inhibition is reported as -10.3%.
Work on COC(=O)C1=C(C)N(Cc2ccccc2)C(=O)/C1=C\c1ccco1 yielded an inhibition of 2.2%.
C=CCc1c(C)nc(-c2ccccc2)nc1N/N=C(\C)c1ccccc1 was tested, and the inhibition was 8.1%.
Compound CCOc1ccc(Cl)cc1S(=O)(=O)N1CCC(C(=O)NCC2CCCO2)CC1 (stereo not drawn) has an inhibition of -1.1%.
CSc1nsc(SC)c1NC(=O)N1CCCCC1 was tested, and the inhibition was 3.9%.
CCCCCn1c(CNC(C)=O)nc2ccccc21 was tested, and the inhibition was 2.6%.
With COc1ccc2oc(=O)c(C(=O)N3CCN(c4ccc(F)cc4)CC3)cc2c1 the inhibition was 4.2%.
CCc1ccccc1N(C)C(=O)CCc1nc(-c2ccc(C)cc2)no1 was tested, and the inhibition was -8.4%.
COC(=O)CSc1nc(NCC(C)C)nc(N2CCOCC2)n1 showed an inhibition of -2.9%.
COc1ccc(-c2c(-c3ccc(O)cc3O)n[nH]c2C)cc1OC showed an inhibition of 7%.
NC(=O)CSc1n[nH]c(-c2ccco2)n1 showed an inhibition of 8.2%.
Work on COc1cc(NC(=O)c2cnn3c(C(F)F)cc(C4CC4)nc23)c(OC)cc1Cl yielded an inhibition of 14.7%.
CC1CN(C(=O)COC(=O)c2ccc(O)cc2)CC(C)O1 (stereo not drawn) was tested, and the inhibition was 6.6%.
Compound Cc1c(Nc2cc(N3CCOCC3)c3nonc3c2[N+](=O)[O-])c(=O)n(-c2ccccc2)n1C has an inhibition of 18.1%.
In the case of CCCN1C=CC(=CC=C(C#N)C#N)C=C1, the inhibition is reported as 52.4%.
Work on c1ccc(-c2ccc(-c3nccc4ccccc34)[nH]2)cc1 yielded an inhibition of 36%.
With O=C(c1ccco1)N(CC1CCCO1)c1nc(-c2ccccc2)cs1 (stereo not drawn) the inhibition was -1.7%.
Compound Cc1cccn2c(=O)c(/C=C(\C#N)S(=O)(=O)c3ccccc3)c(N3CCN(Cc4ccccc4)CC3)nc12 has an inhibition of 22.8%.
With CCN(Cc1ccccc1)C(=O)CCCOc1ccccc1 the inhibition was -2%.
CC(NC(=O)Cn1nnc(-c2ccncc2)n1)c1ccccc1 (stereo not drawn) showed an inhibition of -4.9%.
In the case of CCCCOc1ccccc1NC(=O)c1ccco1, the inhibition is reported as 13.2%.
In the case of CC(C)CC1(C)NC(=O)N(Cc2cc([N+](=O)[O-])cc3c2OCOC3)C1=O (stereo not drawn), the inhibition is reported as -6.2%.
For Clc1ccc(C(c2ccccc2)N2CCNCC2)cc1 (stereo not drawn), the inhibition was 20%.
CCOC(=O)N1CCC(=NNC(=O)Cn2ccc(C(F)(F)F)n2)CC1 was tested, and the inhibition was -11.4%.
In the case of N#C/C(=C/c1ccc(N2CCOCC2)o1)C(=O)Nc1ccccc1, the inhibition is reported as 0.6%.
With CC(=O)NS(=O)(=O)c1ccc(NC(=O)C(Sc2ccccc2)c2ccccc2)cc1 (stereo not drawn) the inhibition was 8%.
In the case of O=C(c1ccco1)N(CCCN1CCOCC1)c1nc(-c2ccc(Cl)cc2)cs1, the inhibition is reported as 69.4% (active).
CCCCCCSc1nc(O)c(C2OC(=O)c3c2ccc(OC)c3OC)c(=O)n1CC (stereo not drawn) gave an inhibition of 2.6%.
With O=C(O)CC/C(=N\NC(=O)CNC(=O)/C=C/c1ccccc1)c1ccccc1 the inhibition was 2.6%.
O=C(c1ccco1)N(CCCN1CCOCC1)c1nc(-c2ccc(F)cc2)cs1 showed an inhibition of 28.3%.
In the case of Cc1ccc(N2C(=O)C3CCCN3C2=S)cc1C (stereo not drawn), the inhibition is reported as 3.3%.
Compound Nn1c(CSc2nc3ccccc3o2)nnc1CSc1nc2ccccc2o1 has an inhibition of 2.1%.
Work on Clc1ncnc2c1oc1ccccc12 yielded an inhibition of 26.5%.
Work on OC(COc1cccc2ccccc12)CN1CCCC1 (stereo not drawn) yielded an inhibition of -4.7%.
Work on Cc1cc(SCc2ccc(Br)cc2)nc(=O)[nH]1 yielded an inhibition of -5.2%.
With O=C(O)CN=C(NS(=O)(=O)c1ccccc1)c1ccccc1 the inhibition was 3.6%.
With CCn1nc(C)c(/C=N/NC(=O)Cn2nnc(N)n2)c1C the inhibition was -1.9%.
